SMN2 splice up = enhancers of SMN2 splice variant expression. HEK293 SMN2-luciferase splicing reporter, luminescence, 30-36 h. Potency, µM (titrated, usually from 46.1 µM), most hits filed as activators. hit rate 2.8% among 210,000. AID 1458; note: nearly all actives have a fitted effect of over 55% in size
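qHTS luciferase splicing reporter: luminescence rises when SMN2 exon 7 is included in transfected HEK293 cells. Compound exposure lasted 30-36 h at 37C, with 4.5 mM final sodium butyrate as control, followed by a ONE-Glo read.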
NPC1 prom act = NPC1 promoter activation. Potency, µM (highest dose often 9.22 µM), actives largely listed as activators. Huh7 NPC1 promoter luciferase reporter, 24 h. hit rate 2.4% among 320,000; note: nearly all actives have a fitted effect of over 60% in size
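Readout is luciferase luminescence, reflecting NPC1 promoter activation in stably transfected Huh7 cells after 24 h compound exposure at 37 °C in reduced-serum medium with 10% FBS.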
Rab9 prom act = activators of Rab9 promoter; Huh7 Rab9 promoter-luciferase reporter, luminescence, 24 h; Potency, µM (highest dose often 9.22 µM), most hits filed as activators; hit rate 2.8% among 320,000; AID 485297; note: nearly all actives have a fitted effect of over 60% in size
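Stable Rab9-luc Huh7, 1500 cells/well, 2 h settle; cmpd in DMSO, 24 h, 37 °C/5% CO2; luciferase reagent 10 min RT; luminescence.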
ELG1 genotox = genotoxicity induction in ELG1-luciferase HEK293T cells; Potency, µM (highest dose often 46 µM), usual class: activators; AID 504466; HEK293T ELG1-luciferase reporter, luminescence, 16 h; hit rate 1.3% among 330,000; note: nearly all actives have a fitted effect of over 60% in size
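Cells (2,000/well) expressing the ELG1-luciferase fusion are dosed by pin tool and kept 16 hr at 37 °C, 5% CO2. Signal comes from ONE-Glo luciferase reagent after 30 min at room temperature.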
FLuc modulator = counter-screen for miR-21 project: firefly luciferase inhibitors or activators; P08659; purified FLuc, Km substrates, luminescence inhibition; Potency, µM (doses to about 57.5 µM), actives largely listed as inhibitors; hit rate 6.9% among 360,000; AID 588342; note: nearly all actives have a fitted effect of over 55% in size
Target sequence (P08659 whole entry, looked up): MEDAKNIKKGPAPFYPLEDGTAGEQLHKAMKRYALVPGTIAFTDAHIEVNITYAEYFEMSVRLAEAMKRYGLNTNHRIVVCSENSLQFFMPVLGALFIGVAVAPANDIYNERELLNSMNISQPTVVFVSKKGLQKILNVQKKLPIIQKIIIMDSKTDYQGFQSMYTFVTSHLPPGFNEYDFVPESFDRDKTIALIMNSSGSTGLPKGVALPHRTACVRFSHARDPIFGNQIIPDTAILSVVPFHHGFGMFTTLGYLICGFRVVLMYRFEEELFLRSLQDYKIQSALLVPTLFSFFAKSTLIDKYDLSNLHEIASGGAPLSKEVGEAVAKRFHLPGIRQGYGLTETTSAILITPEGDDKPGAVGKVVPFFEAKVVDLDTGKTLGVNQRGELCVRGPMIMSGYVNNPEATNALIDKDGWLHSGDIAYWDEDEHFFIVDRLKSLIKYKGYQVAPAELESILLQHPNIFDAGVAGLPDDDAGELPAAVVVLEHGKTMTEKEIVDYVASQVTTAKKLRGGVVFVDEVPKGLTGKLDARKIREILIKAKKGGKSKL
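Purified P. pyralis luciferase (10nM final) with 10uM D-luciferin and 10uM ATP (Km levels) in 50mM Tris acetate pH 7.5, 10mM Mg acetate, 0.01% Tween-20, 0.05% BSA; qHTS 6-point titration, ~60 µM downward; luminescence read.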
ELG1 DNA repair = ELG1-dependent DNA repair inhibition; HEK293T ELG1-luciferase reporter, luminescence, 16 h; DNA damage induced by 5-fluorouridine; Potency, µM (titrated, usually from 46.1 µM), usual class: inhibitors; hit rate 2.3% among 330,000; note: nearly all actives have a fitted effect of over 55% in size
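DMSO vehicle served as the neutral condition. Each well held 2,000 cells given 5-fluorouridine plus compound; after 16 hr at 37 °C/5% CO2, ONE-Glo was added and luciferase measured 30 min later.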
Hits are given with their value; . = inactive; ? = inconclusive; / = no result shown; [ ] = remark or other dose. Most compounds without a hit are left out; they make up all but 9.2% or so of the library. Calls come from the whole dose curve; as a rule, active = well fitted curve in the direction sought with a large enough effect; inconclusive = small, poorly fitted or top-dose-only effect, or another doubt; inactive = no such curve, though single readings can be large; an effect the other way counts as inactive or inconclusive.

SMILES | SMN2 splice up | NPC1 prom act | Rab9 prom act | ELG1 genotox | FLuc modulator | ELG1 DNA repair
O=C1CCCC/C1=N\Nc1ccc(C2CCCCC2)cc1 | / | . | ? | 4.6µM | 1.7µM | ?
COc1ccc2nc(Nc3nc(CSc4nc5ccccc5[nH]4)cc(=O)[nH]3)nc(C)c2c1 | . | . | . | . | ? | 5.8µM
COc1ccc(OC)c(NC(=O)Cn2c(=O)cc(-c3ccccc3)c3c(C)nn(C)c32)c1 | / | / | / | / | . | /
Cc1ccc(/C=N/NC(=O)Cc2cccn2C)cc1 | / | . | ? | . | ? | ?
Clc1ccc(-c2nnc3n2CCCCC3)cc1 | . | . | . | . | . | .
Cc1ccccc1SCCNC(=O)CCc1ccccc1 | ? | . | . | . | ? | ?
O=C(NCCOc1ccccc1Cl)c1ncn[nH]1 | / | . | ? | ? | ? | ?
O=C(CN1CCc2ccccc21)NN1CC(=O)N(c2ccc(Cl)cc2)CC1=O | / | . | . | . | . | .
COC(=O)c1ccccc1NC(=O)c1ccc2c(c1)OCCO2 | ? | . | . | . | ? | .
CC1CCN(c2nnc(N)s2)CC1 | 2.51µM | 2.24µM | 1.26µM | ? | 4.26µM | ?
Cc1ccc(C(C)C)c(OCC(=O)Nc2cccc(S(=O)(=O)NC3=NCCCCC3)c2)c1 | / | . | . | . | . | 23.1µM
CN(Cc1nc(Cc2ccccc2F)no1)[C@@H]1CS(=O)(=O)C[C@H]1O | / | . | . | . | . | .
Clc1ccc(-c2cn3ccccc3n2)cc1 | / | 0.708µM | 0.447µM | ? | 0.675µM | ?
CC1CCN(C(=O)c2cc(-c3ccccc3O)on2)CC1 | ? | 2.51µM | 3.16µM | 2.59µM | 2.69µM | ?
Cc1cc(S(=O)(=O)Nc2cc3c(cc2Cl)n(C)c(=O)c(=O)n3C)ccc1F | . | / | / | / | . | /
CS(=O)(=O)c1ccc(C(=O)Nc2ccc(-c3nc4ccccc4[nH]3)cc2)cc1 | / | ? | 2.5µM | . | . | ?
O=C(COc1ccccc1Cl)NC(=S)Nc1cccc(NC(=O)c2ccccc2Cl)c1 | ? | . | . | . | ? | .
C=CCOc1ccc(/C=C/C(C)=N\O)cc1 | / | 2.8µM | 2.8µM | ? | 6.7µM | ?
O=C(Nc1nc2c(s1)CCCC2)c1ccc(S(=O)(=O)N2CCCc3ccccc32)cc1 | .[1.84 µM] | . | . | . | . | .
Cc1nn(-c2ccccc2)c2c1C(c1ccco1)C(C#N)=C(N)O2 (centres undefined) | . | . | . | . | 13.5µM | ?
CCCCC(=O)NC(NC(=S)N1CCCCCC1)C(Cl)(Cl)Cl (centres undefined) | . | . | . | . | . | .
CCCOc1ccc(C(=O)Nc2cc(-c3nc4cc(C)cc(C)c4o3)ccc2C)cc1 | . | / | / | / | . | /
CC(=O)Nc1cccc(-c2csc(Nc3ccc(C)cn3)n2)c1 | 2.2µM | 1µM | 0.89µM | 1.8µM | 0.43µM | ?
NS(=O)(=O)c1ccc(CNC(=S)NC2CCCCC2)cc1 | / | . | . | . | . | ?
O=C(Nc1cccc(-c2nc3cc(Cl)ccc3o2)c1)C1CCCO1 (centres undefined) | 25µM | . | . | . | .[2.3 µM] | ?
SMILES | SMN2 splice up | NPC1 prom act | Rab9 prom act | ELG1 genotox | FLuc modulator | ELG1 DNA repair
CCOc1ccccc1NC(=O)COc1ccc(S(=O)(=O)NC2CCCCC2)cc1 | . | / | / | / | 8.49µM | /
c1ccc2c(-c3c[nH]c4ccccc34)c3ccccc3nc2c1 | . | . | . | . | . | ?
COc1ccc(O[C@H]2C=C[C@@H](c3ccccc3)O[C@@H]2COC(=O)CC/C(C)=N/O[C@H](C)c2cn([C@@H]3COC[C@H]3O)nn2)cc1 | . | . | . | . | . | 26µM
CN(C)S(=O)(=O)c1cccc(NC(=S)Nc2cccc3cnccc23)c1 | / | . | . | . | ? | 21µM
COc1ccc(-n2c(SCC(=O)Nc3cccc(C(=O)O)c3)nnc2-c2ccco2)cc1 | / | . | . | . | . | .
COc1ccc(-c2nc3ccccc3s2)cc1NC(=O)COc1cccc(C)c1 | 2.8µM | / | / | / | ? | /
CCc1nnc(NC(=O)c2ccc(S(=O)(=O)N(C)c3ccccc3)cc2)o1 | . | . | . | . | . | 7.3µM
Nc1nnc(SCC(=O)c2ccccc2)s1 | . | . | . | . | . | ?
O=C(NC(=S)NC1CCS(=O)(=O)C1)c1ccccc1 (centres undefined) | / | . | . | . | . | .
COc1ccccc1NC(=O)C1=C(C)NC(SCC(=O)c2ccc(C)cc2)=C(C#N)C1c1ccco1 (centres undefined) | . | . | . | . | . | 16µM
CCn1c(C)nc2cc(C(=O)N/N=C/c3ccc(OC)cc3)ccc21 | . | . | . | . | ? | .
COc1ccc(C(=O)Cc2cc(OC)c(OC)cc2C(=O)c2ccccc2F)cc1OC | . | . | . | . | . | ?
O=c1cc(-c2ccc3c(c2)OCO3)oc2ccccc12 | 13µM | 3.2µM | 3.5µM | 9.2µM | ? | ?
O=C(NOCc1ccccc1)c1ccc([N+](=O)[O-])cc1 | / | ? | 1.26µM | ? | 3.79µM | ?
COc1ccc(/C=C(\C#N)C(=O)NCc2ccccc2)cc1 | / | . | . | . | ? | .
CCCc1cc(NCc2ccccn2)n2c(nc3ccccc32)c1C#N | . | . | . | . | 11µM | ?
Cc1cccc(NC(=O)Nc2ccc(Cl)c(Cl)c2)n1 | / | ? | ? | ? | 2.4µM | ?
Cc1ccc2nc(CCc3ccc(N)cc3)[nH]c2c1 | / | 2.8µM | 3.2µM | ? | 15µM | ?
O=[N+]([O-])c1ccc(/C=N/Nc2nc(NCc3ccccc3)nc(N3CCOCC3)n2)cc1 | . | . | . | . | . | 7.3µM
O=C(Nc1ccc2c(c1)OCO2)Nc1ccc(Br)cn1 | 13µM | 4µM | 1.6µM | 7.3µM | 6µM | ?
CCC(=O)NCC(c1cccs1)S(=O)(=O)c1ccc(C)cc1 (centres undefined) | / | . | . | . | . | .
CCCN1Cc2cccc(C(=O)Nc3ccc(CC)cc3)c2C1=O | . | . | . | . | 2.69µM | ?
Cc1ccc(OC(=O)c2cccc(S(=O)(=O)N(C)C)c2)c(-n2nc3ccccc3n2)c1 | ? | 3.5µM | 2.8µM | 4.6µM | . | ?
CCc1ccc2[nH]c(=O)c(CN(Cc3ccccc3)C(=O)Nc3ccccc3OC)cc2c1 | . | . | . | . | . | ?
CC(Sc1nnc(-c2cccnc2)n1N)C(=O)NCCC1=CCCCC1 (centres undefined) | / | . | . | . | . | .
SMILES | SMN2 splice up | NPC1 prom act | Rab9 prom act | ELG1 genotox | FLuc modulator | ELG1 DNA repair
COc1cccc(NC(=O)c2ccc(CN3CCc4ccccc4C3)cc2)c1 | / | . | . | . | 19µM | ?
Cc1ccc(C)c(Nc2cc(C)nc3ncnn23)c1 | / | ? | 0.1µM | . | . | ?
CCOc1ccc(CCNC(=O)c2[nH]c3cc(OC)ccc3c2Sc2ccccc2)cc1OCC | / | / | / | / | . | /
CSc1nc(/C=C2\C=Nc3ccccc32)c(O)n1C | ? | . | . | . | 13µM | ?
N#Cc1cccc(NC(=O)N2CC[C@@]3(CCCN(C(=O)c4ccco4)C3)C2)c1 | . | / | / | / | / | /
CCN(CC)c1ccc(/C=C2\C(=N)N3N=C(CC(=O)N4CCOCC4)SC3=NC2=O)cc1 | / | . | . | . | 26.9µM | ?
COc1ccc(NS(=O)(=O)c2cccc(C(=O)N(C)Cc3ccc(SC)cc3)c2)cc1 | / | . | . | . | . | ?
FC(F)c1nc2ccccc2[nH]1 | / | . | . | . | . | .
CCOc1ccc(N2Cc3ncccc3C2=O)cc1 | 10µM | 3.16µM | 2.51µM | ? | 13.5µM | ?
CCOC(=O)C1CCN(S(=O)(=O)c2ccc(-c3nc4ccccc4s3)s2)CC1 | . | . | . | ? | 21.3µM | ?
